From PubChem BioAssay (Tox21)
Values joined by “and” are separate entries in the source; they are usually repeats but may differ in a detail not shown here. Equal entries are not always repeated. Records with an inconclusive call do not appear. A structure can be active in one record and inactive in another. Active and inactive are the calls of the source. Unless noted, the call rests on the fitted dose curve; in most records, active means well fitted curve in the direction sought with a large enough effect in the repeat runs; inconclusive means weak or mixed curves; inactive means no such curve, though single readings can be large; an effect the other way counts as inactive or inconclusive. Starred links: 1 amine or outer side, 2 acyl side, 3 side chain; linkers in the order of their positions; H or OH if unused. Positions of bridges follow the written chain, without caps; N, C: chain ends. Non-standard residues stand in square brackets, D forms with d. Residues, ends and D or L forms follow the SMILES beside them. Chains are numbered I, II in the order given. Actinocin(9to1) = Cc1c2oc3c(C)ccc(C(=O)[*:1])c3nc-2c(C(=O)[*:2])c(N)c1=O; NMeV = CN[C@H](C(=O)O)C(C)C; Sar = CNCC(=O)O

What was measured:
[1] = qHTS assay to identify small molecule agonists of the estrogen receptor alpha (ER-alpha) signaling pathway in the presence of an antagonist - cell viability counter screen (AID 1259386);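 further: cells exposed to compounds for 22 h at 37 °C before the viability read; nearly all actives have a fitted effect of over 30% in size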; further: potency means the concentration at half of the fitted maximal effect
Summary of the method: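 Viability counter screen using VM7Luc4E2 (full-length ER-alpha, four ERE-luciferase). The cells were treated with compounds alongside ICI-182,780 10.0nM for 22hr, and live-cell protease fluorescence was quantified with CellTiter-Fluor.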

[2] = qHTS assay to identify small molecule antagonists of the progesterone receptor (PR) signaling pathway - cell viability counter screen (AID 1346798); further: nearly all actives have a fitted effect of over 50% in size; further: potency means the concentration at half of the fitted maximal effect
Summary of the method: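 ATP content as viability readout: CellTiter-Glo luminescence, 30 min room temperature, in PR-UAS-bla HEK293T cells after 16 hr compound/R5020 treatment at 37C and 5% CO2.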

[3] = qHTS assay to identify small molecule agonists of the progesterone receptor (PR) signaling pathway - cell viability counter screen (AID 1346799; calls by dose curve; further: nearly all actives have a fitted effect of over 45% in size; further: potency means the concentration at half of the fitted maximal effect)
Summary of the method: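 Cytotoxicity in PR-bla HEK293T cells: 16 h compound, 37C; CellTiter-Glo added post-FRET read; luminescence after 30 min RT.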

[4] = qHTS assay to identify small molecule antagonists of the TGF-beta/Smad signaling pathway - cell viability counter screen (AID 1346824); further: nearly all actives have a fitted effect of over 50% in size; further: potency means the concentration at half of the fitted maximal effect
Summary of the method: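 Cytotoxicity counter-screen run in the same wells as the beta-lactamase Smad reporter read: CellTiter-Glo luminescence after 30 min at room temperature. HEK 293T SBE-bla cells had 5 hr compound exposure at 37 C with TGF-beta1 (0.25 ng/mL stock).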

[5] = qHTS assay to identify small molecule agonists of the TGF-beta/Smad signaling pathway - cell viability counter screen (AID 1346829); further: nearly all actives have a fitted effect of over 45% in size; further: potency means the concentration at half of the fitted maximal effect
Summary of the method: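 In parallel with the Smad reporter read, viability of HEK 293T cells stably carrying SBE-bla is quantified by ATP luminescence following 5 hr compound treatment.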

[6] = Caspase-3/7 induction in HepG2 cells by small molecules, qHTS assay (AID 1346978); further: nearly all actives have a fitted effect of over 15% in size; further: potency means the concentration at half of the fitted maximal effect
Summary of the method: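 Caspase-3/7 induction was measured by Caspase-Glo 3/7 luminescence (30 min, room temperature) after a 17 hr compound exposure of wild-type HepG2 cells seeded at 2,000 per well and pre-incubated 5 hr.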

[7] = Caspase-3/7 induction in CHO-K1 cells by small molecules, qHTS cell viability counter screen (AID 1346979); further: nearly all actives have a fitted effect of over 35% in size; further: potency means the concentration at half of the fitted maximal effect
Summary of the method: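 To flag cytotoxic compounds, treated CHO-K1 wild-type cells were given CellTiter-Fluor at 16hr and read fluorescently after 1hr at 37C; the caspase-3/7 luminescence was measured in these same wells.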

[8] = Caspase-3/7 induction in HepG2 cells by small molecules, qHTS cell viability counter screen (AID 1346981); further: nearly all actives have a fitted effect of over 30% in size; further: potency means the concentration at half of the fitted maximal effect
Summary of the method: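 Viability determined by CellTiter-Fluor fluorescence in HepG2 wells also used for the luminescent Caspase-Glo 3/7 read. Compounds were present for 16 hr at 37 C, 5% CO2 before reagent addition.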

[9] = target: Nuclear receptor subfamily 1 group I member 2 (Homo sapiens) (UniProt O75469); assay: Human pregnane X receptor (PXR) small molecule agonists, qHTS assay (AID 1346982); further: nearly all actives have a fitted effect of over 35% in size; further: potency means the concentration at half of the fitted maximal effect
Summary of the method: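 Compound-induced hPXR transactivation of a CYP3A4 luciferase reporter was scored in HepG2 PXR-Luc cells over 24 hr at 37 C, 5% CO2, by luminescence.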

[10] = qHTS assay to identify small molecule agonists of the TGF-beta/Smad signaling pathway (AID 1346859; active means well fitted activation curve with a large enough effect in the signal ratio in the repeat runs, not every such curve was filed as active; the % refers to the signal ratio; further: series mostly up to about 77 µM)
Summary of the method: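 Stable Smad binding element-beta-lactamase HEK 293T cells; 5 hr compound exposure at 37 C under 5% CO2; 2 hr room-temperature substrate step; fluorescence excited at 405 nm, collected at 460 nm and 530 nm.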

[11] = target: Thyrotropin-releasing hormone receptor (Homo sapiens) (UniProt P34981); assay: qHTS assay to identify small molecule antagonists of the thyrotropin-releasing hormone receptor (TRHR) signaling pathway (AID 1346877; active means well fitted inhibition curve with a large enough effect in the repeat runs, not every such curve was filed as active; further: potency means the concentration at half of the fitted maximal effect)
Summary of the method: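 Following an 18 h incubation at 37 °C and a 2 h calcium dye load, TRHR-HEK293 cells were exposed to compound (5 min, room temperature) and challenged with TRH, 1 nM final.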

[12] = target: Thyrotropin-releasing hormone receptor (Homo sapiens) (UniProt P34981); assay: qHTS assay to identify small molecule agonists of the thyrotropin-releasing hormone receptor (TRHR) signaling pathway (AID 1346891; calls by dose curve; further: potency means the concentration at half of the fitted maximal effect;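 on activation: HEK293 cells expressing TRHR with calcium dye readout; series mostly up to about 58 µM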)
Summary of the method: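 In 1536-format, 1500 TRHR-Hek293 cells per well grew 18 h, took up calcium dye for 2 h at 37 °C, received compound, and were read kinetically; 15-point titrations, triplicates.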

[13] = Human pregnane X receptor (PXR) small molecule agonists, qHTS cell viability counter screen (AID 1346977); further: nearly all actives have a fitted effect of over 50% in size; further: potency means the concentration at half of the fitted maximal effect
Summary of the method: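 Readout is CellTiter-Fluor fluorescence from PXR-Luc HepG2 cells. Plated cells rested 5hr, then were treated with compounds for 24hr at 37C and 5% CO2, with reagent present during the last hour.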

[14] = Caspase-3/7 induction in CHO-K1 cells by small molecules, qHTS assay (AID 1346980); further: nearly all actives have a fitted effect of over 15% in size
Summary of the method: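 Luminescent Caspase-Glo 3/7 read (30min, room temperature) quantified apoptosis induction. Cells were wild-type CHO-K1, treated with compound for 17hr at 37 C and 5% CO2.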

[15] = target: Cytochrome P450 2D6 (Homo sapiens) (UniProt P10635); assay: Cytochrome P450 Family 2 Subfamily D Member 6 (CYP2D6) small molecule antagonists: luciferase reporter qHTS assay (AID 1671196); further: nearly all actives have a fitted effect of over 50% in size; further: potency means the concentration at half of the fitted maximal effect
Summary of the method: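 Each well received CYP2D6 with its proluciferin substrate and chemical, sat 10 min, then got NADPH regeneration solution for 1 h at room temperature. Luminescence in RLU served as the activity measure.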

[16] = target: Cytochrome P450 2C19 (Homo sapiens) (UniProt P33261); assay: Cytochrome P450 Family 2 Subfamily C Member 19 (CYP2C19) small molecule antagonists: luciferase reporter qHTS assay (AID 1671197); further: nearly all actives have a fitted effect of over 65% in size; further: potency means the concentration at half of the fitted maximal effect
Summary of the method: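 Compounds were tested on CYP2C19 activity via proluciferin conversion to luciferin. The 37C, 1 h reaction followed NADPH addition; detection reagent stopped it.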

[17] = target: Nuclear receptor subfamily 1 group I member 2 (Rattus norvegicus) (UniProt Q9R1A7); assay: Rat pregnane X receptor (rPXR) activation by small molecules, qHTS assay (AID 1346983); conditions: rPXR luciferase reporter cells, One-Glo luminescence, 24 h; stronger effect = higher value; further: nearly all actives have a fitted effect of over 20% in size
Summary of the method: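 Luminescent readout (One-Glo luciferase, 30 min room temperature) followed 24 hr compound treatment at 37 C of rPXR cells plated 2,000 per well and preincubated 5hr; qHTS format with compounds delivered in DMSO.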

[18] = target: Progesterone receptor (Homo sapiens) (UniProt P06401); assay: qHTS assay to identify small molecule antagonists of the progesterone receptor (PR) signaling pathway (AID 1346795; active means well fitted inhibition curve with a large enough effect in the signal ratio in the repeat runs, not every such curve was filed as active; the % refers to the signal ratio; further: potency means the concentration at half of the fitted maximal effect)
Summary of the method: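 Inhibition of R5020-induced (1 nM final) beta-lactamase reporter signal in PR-UAS-bla HEK293T cells was scored by FRET fluorescence after overnight (16 hr) compound treatment.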

[19] = target: Progesterone receptor (Homo sapiens) (UniProt P06401); assay: qHTS assay to identify small molecule agonists of the progesterone receptor (PR) signaling pathway (AID 1346784; calls by dose curve; further: nearly all actives have a fitted effect of over 30% in size)
Summary of the method: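 Using charcoal-stripped serum (2%) to limit endogenous steroids, PR-UAS-bla HEK 293T cells received compounds for 16 hr at 37C after 6 hr plating; beta-lactamase FRET fluorescence was recorded following 2 hr substrate loading at room temperature.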

[20] = target: Nuclear receptor subfamily 1 group I member 2 (Homo sapiens) (UniProt O75469); assay: Human pregnane X receptor (PXR) activation by small molecules, qHTS assay (AID 1346985); further: nearly all actives have a fitted effect of over 40% in size
Summary of the method: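 DPX-2 cells (HepG2 co-transfected with a PXR response element and a CYP3A4-promoter luciferase construct) were seeded at 2,000 per well, rested 5 hr at 37C, then exposed to DMSO-dissolved compounds for 24 hr. Activation was read as luciferase luminescence.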
On the % scale 0 is the no-effect control and ±100 the full control effect.

Thyrotropin-releasing hormone receptor (Homo sapiens), sequence (P34981 whole entry, looked up): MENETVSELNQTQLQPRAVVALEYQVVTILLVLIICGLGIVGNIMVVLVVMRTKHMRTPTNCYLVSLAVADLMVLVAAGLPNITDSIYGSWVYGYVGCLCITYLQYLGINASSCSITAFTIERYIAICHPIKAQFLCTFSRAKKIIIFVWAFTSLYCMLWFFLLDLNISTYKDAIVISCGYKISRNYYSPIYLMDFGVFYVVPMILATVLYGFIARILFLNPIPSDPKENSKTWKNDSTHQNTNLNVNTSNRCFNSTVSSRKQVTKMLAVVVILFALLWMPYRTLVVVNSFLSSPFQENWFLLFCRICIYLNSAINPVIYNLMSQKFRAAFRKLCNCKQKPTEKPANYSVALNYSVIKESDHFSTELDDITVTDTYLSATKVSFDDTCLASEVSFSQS
Nuclear receptor subfamily 1 group I member 2 (Homo sapiens), sequence (O75469 whole entry, looked up): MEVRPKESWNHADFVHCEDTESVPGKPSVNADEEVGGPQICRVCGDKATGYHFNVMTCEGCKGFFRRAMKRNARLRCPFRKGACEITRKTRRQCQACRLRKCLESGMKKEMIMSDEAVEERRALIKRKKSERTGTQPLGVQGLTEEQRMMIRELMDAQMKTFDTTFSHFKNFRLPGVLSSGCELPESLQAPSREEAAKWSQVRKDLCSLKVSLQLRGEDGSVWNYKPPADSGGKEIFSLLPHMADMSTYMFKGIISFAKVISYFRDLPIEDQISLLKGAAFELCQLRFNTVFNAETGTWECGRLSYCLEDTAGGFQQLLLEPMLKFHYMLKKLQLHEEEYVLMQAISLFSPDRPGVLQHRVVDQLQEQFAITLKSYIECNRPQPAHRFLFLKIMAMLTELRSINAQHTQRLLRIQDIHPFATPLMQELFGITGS
Progesterone receptor (Homo sapiens), sequence (P06401 whole entry, looked up): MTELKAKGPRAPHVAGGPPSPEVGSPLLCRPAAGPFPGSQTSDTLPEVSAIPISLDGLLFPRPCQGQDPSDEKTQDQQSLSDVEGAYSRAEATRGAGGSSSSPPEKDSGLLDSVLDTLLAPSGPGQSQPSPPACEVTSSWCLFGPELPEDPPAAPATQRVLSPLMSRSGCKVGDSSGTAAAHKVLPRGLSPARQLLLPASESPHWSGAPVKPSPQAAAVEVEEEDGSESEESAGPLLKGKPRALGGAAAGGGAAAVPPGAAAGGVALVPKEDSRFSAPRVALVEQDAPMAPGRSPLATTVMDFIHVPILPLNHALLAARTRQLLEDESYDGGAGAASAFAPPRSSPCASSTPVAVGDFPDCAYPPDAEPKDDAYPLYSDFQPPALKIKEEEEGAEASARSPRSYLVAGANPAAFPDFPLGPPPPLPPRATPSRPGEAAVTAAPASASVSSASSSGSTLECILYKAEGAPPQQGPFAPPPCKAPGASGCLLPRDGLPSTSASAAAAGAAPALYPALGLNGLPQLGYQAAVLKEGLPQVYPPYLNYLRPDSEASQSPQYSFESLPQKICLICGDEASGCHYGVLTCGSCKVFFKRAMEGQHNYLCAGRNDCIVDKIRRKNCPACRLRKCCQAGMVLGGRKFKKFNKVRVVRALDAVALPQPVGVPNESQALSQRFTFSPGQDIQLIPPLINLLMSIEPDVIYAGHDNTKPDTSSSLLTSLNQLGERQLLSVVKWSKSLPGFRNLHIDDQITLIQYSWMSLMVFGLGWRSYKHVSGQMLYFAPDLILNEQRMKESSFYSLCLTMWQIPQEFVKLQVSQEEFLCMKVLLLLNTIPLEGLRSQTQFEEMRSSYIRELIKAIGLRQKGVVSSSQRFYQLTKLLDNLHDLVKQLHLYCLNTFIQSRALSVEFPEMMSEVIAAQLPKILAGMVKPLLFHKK
Cytochrome P450 2D6 (Homo sapiens), sequence (P10635 whole entry, looked up): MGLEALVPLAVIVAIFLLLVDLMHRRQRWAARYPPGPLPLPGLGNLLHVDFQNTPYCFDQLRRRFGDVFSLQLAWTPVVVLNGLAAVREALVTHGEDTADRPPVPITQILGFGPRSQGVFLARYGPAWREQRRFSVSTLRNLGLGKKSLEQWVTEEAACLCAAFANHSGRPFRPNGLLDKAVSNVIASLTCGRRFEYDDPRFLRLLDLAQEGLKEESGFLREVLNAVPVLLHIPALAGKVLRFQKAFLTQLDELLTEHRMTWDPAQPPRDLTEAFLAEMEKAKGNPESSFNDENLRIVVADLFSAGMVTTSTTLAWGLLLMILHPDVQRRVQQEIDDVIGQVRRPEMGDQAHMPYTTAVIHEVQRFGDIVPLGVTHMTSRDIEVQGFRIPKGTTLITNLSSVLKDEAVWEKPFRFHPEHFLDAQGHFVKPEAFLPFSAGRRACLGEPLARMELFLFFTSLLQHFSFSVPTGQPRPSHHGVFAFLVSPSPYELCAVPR
Cytochrome P450 2C19 (Homo sapiens), sequence (P33261 whole entry, looked up): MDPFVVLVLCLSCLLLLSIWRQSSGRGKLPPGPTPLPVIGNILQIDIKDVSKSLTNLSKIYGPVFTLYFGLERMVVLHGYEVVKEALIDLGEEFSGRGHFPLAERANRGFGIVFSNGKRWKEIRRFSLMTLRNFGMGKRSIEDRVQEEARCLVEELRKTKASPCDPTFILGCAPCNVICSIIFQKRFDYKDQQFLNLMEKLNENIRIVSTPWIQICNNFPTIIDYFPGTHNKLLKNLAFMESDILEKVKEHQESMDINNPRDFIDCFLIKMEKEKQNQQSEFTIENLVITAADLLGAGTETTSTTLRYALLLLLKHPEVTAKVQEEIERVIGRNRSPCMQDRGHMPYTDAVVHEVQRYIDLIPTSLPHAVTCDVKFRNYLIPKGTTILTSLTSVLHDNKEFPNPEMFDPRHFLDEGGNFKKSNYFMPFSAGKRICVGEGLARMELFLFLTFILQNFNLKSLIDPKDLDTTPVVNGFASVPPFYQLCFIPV
Nuclear receptor subfamily 1 group I member 2 (Rattus norvegicus), sequence (Q9R1A7 whole entry, looked up): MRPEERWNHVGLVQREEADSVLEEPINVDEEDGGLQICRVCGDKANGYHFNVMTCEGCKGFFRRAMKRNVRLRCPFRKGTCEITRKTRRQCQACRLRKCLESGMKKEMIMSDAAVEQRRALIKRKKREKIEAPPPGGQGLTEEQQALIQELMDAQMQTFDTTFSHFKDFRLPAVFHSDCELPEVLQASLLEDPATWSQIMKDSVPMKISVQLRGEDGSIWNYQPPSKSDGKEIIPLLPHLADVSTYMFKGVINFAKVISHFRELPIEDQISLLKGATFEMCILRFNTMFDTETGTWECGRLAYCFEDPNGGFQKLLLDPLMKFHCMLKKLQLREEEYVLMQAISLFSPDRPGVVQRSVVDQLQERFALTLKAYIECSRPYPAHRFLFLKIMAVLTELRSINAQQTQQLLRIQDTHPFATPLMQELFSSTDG

Nc1ccc2cc3ccccc3cc2c1
active: Potency [9] 27.8 µM and 21.7 µM
inactive: Potency [1] | Potency [2] | Potency [3] | Potency [4] | Potency [5] | Potency [6] | Potency [7] | Potency [8]

O=C(O)c1cc(Cl)cc(Cl)c1
inactive: Potency [1] | Potency [3] | Potency [4] | Potency [5] | outcome [10] | Potency [11] | Potency [12] | Potency [13] | Potency [6] | Potency [7] | Potency [14] | Potency [8] | Potency [9] | Potency [16]
active: Potency [15] 35.4 µM

O=C1OC2(c3ccc(O)cc3Oc3cc(O)ccc32)c2ccccc21
active: Potency [11] 536 nM and 3.7 µM | Potency [12] 155 nM and 1.69 µM
inactive: Potency [2] | Potency [3] | Potency [4] | Potency [5] | Potency [6] | Potency [14] | max activation [17] 0.287% | Potency [15]
21.7 µM (active) and inactive: Potency [9]

CCCCCCCCCCCCCC[P+](CCCC)(CCCC)CCCC
inactive: Potency [11] | Potency [12] | Potency [14]
active: Potency [1] 12.1 µM and 17.2 µM | Potency [2] 30.5 µM and 54.5 µM | Potency [3] 30.5 µM | Potency [4] 10.9 µM and 27.5 µM | Potency [5] 54.9 µM | Potency [13] 6.31 µM and 13.7 µM | Potency [6] 48.6 µM | Potency [7] 2.42 µM and 7.7 µM | Potency [8] 54.2 µM | Potency [9] 2.16 µM and 6.86 µM | Potency [15] 223 nM and 399 nM | Potency [16] 56.1 µM and 39.9 µM

CC(N)=O
inactive: Potency [1] | Potency [18] | Potency [4] | Potency [5] | Potency [11] | Potency [12] | Potency [13] | Potency [6] | Potency [7] | Potency [14] | Potency [8] | Potency [9] | Potency [15]

BrC1CCC(Br)C(Br)CCC(Br)C(Br)CCC1Br (stereo not drawn)
active: Potency [3] 30.5 µM and 41.1 µM | Potency [7] 48.4 µM | Potency [9] 54.3 µM and 46.1 µM | Potency [16] 1.26 µM and 1.34 µM
inactive: Potency [19] | Potency [4] | Potency [6] | Potency [8] | Potency [15]

CCCOC(=O)c1cc(O)c(O)c(O)c1
inactive: Potency [19] | Potency [18] | Potency [2] | Potency [3] | Potency [4] | Potency [5] | outcome [10] | Potency [6] | Potency [8]
active: Potency [7] 48.3 µM and 30.6 µM | Potency [9] 27.3 µM | Potency [15] 31.6 µM and 35.6 µM | Potency [16] 79.3 µM and 56.4 µM

O=c1n(CC2CO2)c(=O)n(CC2CO2)c(=O)n1CC1CO1 (stereo not drawn)
inactive: Potency [1] | Potency [2] | Potency [4] | Potency [5] | outcome [10] | Potency [11] | Potency [12] | max activation [17] -2.73% | Potency [20] | Potency [15] | Potency [16]
active: Potency [13] 50.1 µM and 54.5 µM | Potency [6] 68.2 µM | Potency [7] 60.8 µM and 48.6 µM | Potency [8] 54.2 µM and 48.6 µM | Potency [9] 17.1 µM and 13.7 µM

Cc1c2oc3c(C)ccc(C(=O)N[C@@H]4C(=O)N[C@H](C(C)C)C(=O)N5CCC[C@H]5C(=O)N(C)CC(=O)N(C)[C@@H](C(C)C)C(=O)O[C@@H]4C)c3nc-2c(C(=O)N[C@@H]2C(=O)N[C@H](C(C)C)C(=O)N3CCC[C@H]3C(=O)N(C)CC(=O)N(C)[C@@H](C(C)C)C(=O)O[C@@H]2C)c(N)c1=O (I: T[dV]P[Sar][NMeV] / II: T[dV]P[Sar][NMeV]; ester I:1-I:C, II:1-II:C; linker I:N-II:N via Actinocin(9to1))
active: Potency [1] 26.6 µM and 10.6 µM | Potency [18] 26.6 nM and 33.5 nM | Potency [13] 29.8 nM and 47.3 nM | Potency [6] 13.3 nM and 18.8 nM | Potency [7] 375 nM and 188 nM | Potency [8] 29.8 µM and 15 µM
inactive: Potency [4] | Potency [5] | outcome [10] | Potency [11] | Potency [12] | Potency [9] | Potency [20] | Potency [15] | Potency [16]

CC(C)(c1ccccc1)c1ccc(Nc2ccc(C(C)(C)c3ccccc3)cc2)cc1
inactive: Potency [1] | Potency [4] | Potency [5] | outcome [10] | Potency [11] | Potency [12] | Potency [13] | Potency [6] | Potency [8] | Potency [9] | Potency [15] | Potency [16]
